FBW7 activator – FBW7 E3 ligase activators, primary screen, biochemical, AlphaScreen, human; AlphaScreen FBW7–phospho-cyclin E peptide binding, activator screen; normalized activity (activation), % at 26.1 µM; 650,000 compounds, 0.13% hits; AID 1259310, 2017; in the data active means normalized activity above about 1.9%;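 further: purified mutant Fbw7 with reduced substrate affinity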
MITF inh – MITF inhibitors, primary screen, biochemical, AlphaScreen, human. AID 1259374, 2018. 650,000 compounds, 0.91% hits. Microphthalmia-associated transcription factor (Homo sapiens), O75030. AlphaScreen MITF homodimerization, bead proximity signal. inhibition, % at 2.6 µM; in the data active means inhibition above about 50%
GPR151 activ – activators of human GPR151, primary screen, cell-based, PathHunter beta-arrestin, luminescence. G-protein coupled receptor 151 (Homo sapiens), Q8TDV0. PathHunter beta-arrestin GPR151 cells. activation, % at 11.2 µM. 650,000 compounds, 1% hits; in the data active means activation above about 4.9%
Target sequence (Q8TDV0 whole entry, looked up): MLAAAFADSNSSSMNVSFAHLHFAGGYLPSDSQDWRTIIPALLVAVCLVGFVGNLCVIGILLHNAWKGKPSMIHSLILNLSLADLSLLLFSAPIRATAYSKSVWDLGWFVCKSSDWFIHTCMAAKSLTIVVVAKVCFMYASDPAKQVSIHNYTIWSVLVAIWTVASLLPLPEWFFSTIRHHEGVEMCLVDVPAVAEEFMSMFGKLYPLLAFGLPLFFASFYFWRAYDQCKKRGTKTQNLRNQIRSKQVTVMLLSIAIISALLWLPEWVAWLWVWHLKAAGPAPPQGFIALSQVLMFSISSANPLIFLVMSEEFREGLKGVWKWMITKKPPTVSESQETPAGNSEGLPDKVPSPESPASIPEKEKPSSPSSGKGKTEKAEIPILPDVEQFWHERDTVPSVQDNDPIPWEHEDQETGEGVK
TEAD-YAP block – TEAD-YAP interaction inhibition, primary screen, TEAD-YAP interaction inhibitor project, luminescence, HEK-TIYL cells. 640,000 compounds, 1.4% hits. TEAD-Gal4/YAP UAS-luciferase luminescence. inhibition, % at 9.12 µM. AID 1259422, 2018; in the data active means inhibition above about 32%
Numbers stand for hits; 0 = inactive. Hits are enriched below; roughly 3.4% of the tested compounds scored in any of these assays.

SMILES	FBW7 activator	MITF inh	GPR151 activ	TEAD-YAP block
Cc1ccc(S(=O)(=O)N2CCN(c3ccc([N+](=O)[O-])c(N4CCCC4)c3)CC2)cc1	0	0	0	0
CC(C)(C)NCCCOc1ccc(C(C)(C)C)cc1	0	0	0	0
COc1ccc(OC)c(CNc2ncc(-c3cccc(Cl)c3)n2C)c1	0	0	0	45
O=c1[nH]c(N/N=C/c2ccccc2O)nnc1Cc1ccccc1	0	101	0	60
COc1cccc(NC(=O)c2ccc(C)cc2)c1	0	0	0	62
COc1ccc(Nc2c(-c3ccccc3)c(=O)c2=O)cc1Cl	0	99	0	55
CCc1ccccc1NS(=O)(=O)c1ccc(OC)c(I)c1	0	0	0	0
O=C1NC(=Nc2ccc(O)cc2)S/C1=C\c1cccc(O)c1	0	0	0	57
COc1ccc(CC(=O)Nc2nccs2)cc1OC	0	0	0	0
O=C(NC1c2ccccc2-c2ccccc21)c1cccc([N+](=O)[O-])c1	0	0	0	54
Nc1ccc(-c2nc3cc4ccccc4cc3[nH]2)cc1	0	0	0	35
ClC12CC3CC(C1)CC(n1nnc4ccccc41)(C3)C2	0	0	0	0
O=S(=O)(NCCCN1CCN(c2ccccc2)CC1)c1ccccc1Cl	0	0	0	0
Cc1ccc(/C=C2\SC(=Nc3ccccc3)N(c3ccccc3)C2=O)cc1[N+](=O)[O-]	0	0	0	0
COc1cc(C2C=C(c3ccc(Cl)cc3)Nc3nnnn32)cc(OC)c1OC (stereo not given)	0	0	0	55
COc1cccc2cc(S(=O)(=O)c3ccc(F)c(Cl)c3)c(=O)oc12	0	0	0	0
CC(C)S(=O)(=O)/C(Cl)=C(\Cl)C(=O)Nc1ccccc1Cl	0	0	0	94.5
O=C1N[C@@H](Cc2ccc(O)cc2)C(=O)N2CCN(C(=O)OCc3ccccc3)C[C@H]12	0	0	0	0
Clc1ccc(OCc2cn3ccccc3n2)cc1	0	0	0	0
COc1cc(O)c(C)c(O)c1	0	0	0	0
Oc1ccc(CCNc2nc(Nc3ccncn3)nc3c2ncn3-c2ccccc2)cc1	0	0	0	43.0
COc1ccc(O)c(C2NC(=O)NC(C)=C2C(=O)OC(C)C)c1 (stereo not given)	0	0	0	0
Cc1ncn(-c2ccc(Nc3nccc(-c4cncc(N5CCC(O)CC5)c4)n3)cc2)n1	0	0	0	73.9
COc1cccc2c1OC1(CCCCC1)N1N=C(c3ccc(C)o3)CC21 (stereo not given)	0	0	0	0
CCc1ccc(/C=C/c2c([N+](=O)[O-])c(=O)n(C)c(=O)n2C)cc1	0	0	0	44
SMILES	FBW7 activator	MITF inh	GPR151 activ	TEAD-YAP block
CCOc1ccc(/C=C(/C#N)c2nc(-c3ccc(Br)cc3)cs2)c(OCC)c1	0	0	0	0
c1ccc(-n2cnc3c(NC4CC4)nc(Nc4ccncc4)nc32)cc1	0	0	0	38
OCc1ccc(-c2cnc3ccc(NC4CCC(O)CC4)nn23)cc1 (stereo not given)	0	0	0	51
COc1cc(N)cc2sc(NC(C)=O)nc12	0	0	0	0
O=[N+]([O-])c1nn(-c2ccc(Cl)cc2)n(O)c1=Nc1ccccc1	0	0	0	62
CCCc1nnc2sc(NC(=O)COc3ccccc3)nn12	0	0	0	0
CCCn1c(C)csc1=Nc1c(C)n(C)n(-c2ccccc2)c1=O	0	0	0	0
CN1C(=O)C(=Cc2ccc(OCc3cccc(C(=O)O)c3)cc2)C(=O)N(C)C1=O	0	0	0	43
C=CCOc1ccc(/C=N/NC(=O)CSc2ncccn2)cc1OCC	0	0	0	0
Cc1ccc2c(c1)N(CCCC(=O)N1CCN(Cc3ccccc3)CC1)C(=O)CO2	0	0	0	0
C=CCNc1cc(-c2ccccn2)nc(-c2ccccn2)n1	0	115	0	50
COc1cccc(/C=N/NC(=O)c2cccc(N)c2)c1O	0	0	0	67
O=C(Nc1ccc(N2CCN(C(=O)c3ccco3)CC2)cc1)c1cccc2ccccc12	0	0	0	54.5
COc1ccc(-c2nc(NCc3ccccc3)c3ncn(CCN4CCCC4=O)c3n2)cn1	0	0	0	0
COc1cc([N+](=O)[O-])cc2c1NC(c1ccncc1)C1CC=CC21 (stereo not given)	0	0	0	0
Nc1cc(N)nc(SCC(=O)NCCOc2ccccc2)n1	2.2	0	0	0

Screens: PubChem BioAssay, The Scripps Research Institute Molecular Screening Center
